Assay results as given in PubChem BioAssay (NCI).
Compounds without any hit were thinned out: in the full panel of roughly 83,000, 20% have a hit.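 Activity criterion: percent growth below 10, measured after cells in 96-well plates were exposed to a single compound concentration for 48 hours.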 Values without a mark were called inactive. Calls of active or inactive are those of the source.

test system: SK-OV-3 ovarian; experiment: NCI-60 one-dose screen, 48 h (100 = growth as untreated, 0 = no growth, -100 = all killed); conditions: 10 µM unless noted

In order of falling growth:
1. Cc1[nH]n(C(N)=S)c(=O)c1N=Nc1ccc(F)c(Cl)c1  280%
2. COc1ccc(COC(C)=O)cc1  113%
3. CCN(CC)CCCNCCCNc1cc(OC)cc2cccnc12  111%
4. [O-]/[N+](=C\C=C\c1ccccc1)c1ccccc1  110%
5. CN(CCOc1ccc(CC2SC(=O)NC2=O)cc1)c1ccccn1 (configuration not stated)  106%
6. NC(=O)N/N=C/c1ccc(Br)o1  101%
7. CN=C(NC)N/N=C(C)\C=N\NC(=NC)NC  101%
8. COc1cc(OC)c2cc(C(=O)O)c(=O)oc2c1  99.9%
9. CCCn1cnc2c1c(=O)n(CCCCC(C)=O)c(=O)n2C  95.1%
10. O=C(/C(=N/O)S(=O)(=O)c1ccccc1)c1cccs1  94%
11. Clc1cccc(Cc2cn3cc(-c4ccccc4)nc3s2)c1  93.8%
12. O=C1/C(=C/c2ccc3cccc(Cl)c3n2)SC(=S)N1CCc1ccc(O)cc1  93.2%
13. O=C(CSc1nc2c(n1Nc1ccccc1)-c1ccccc1SC2)Nc1nc(-c2ccc(Cl)cc2)cs1  82.9%
14. CCC(C)CC(C)C(=O)c1c(O)ccn(O)c1=O (configuration not stated)  65.3%
15. COC(=O)CCC1=C(CC(=O)OC)C(C)=N/C1=C\c1[nH]c(-c2ccc[nH]2)cc1OC  64.6%

For `C[n+]1c2ccccc2c(NC2CCNCC2)c2[nH]c3ccccc3c21`, the growth was -0.545% (active).
In the case of `COc1cc2c(cc1OCCCOc1ccc(-c3cc4ccccc4c4ccccc34)cc1)N=C[C@@H]1CCCN1C2=O`, the growth is reported as -19.3% (active).
